A selection: hits, their analogues and other compounds. The true share with any hit is near 2.4%.
D2 PAM-1 – Beta-Arrestin HTS for Positive Allosteric Modulators of the Human D2 Dopamine Receptor: Potentiators; DiscoveRx D2 beta-arrestin cells, luminescence, 90 min; 100% = 57 uM dopamine signal; D(2) dopamine receptor (Homo sapiens), P14416; hit rate 0.23% among 360,000; AID 624464, 2012; potentiation, % (concentration not given with the values); in the data active = potentiation above about 50%; inconclusive = mostly about 30% to 49%
Target sequence (P14416 whole entry, looked up): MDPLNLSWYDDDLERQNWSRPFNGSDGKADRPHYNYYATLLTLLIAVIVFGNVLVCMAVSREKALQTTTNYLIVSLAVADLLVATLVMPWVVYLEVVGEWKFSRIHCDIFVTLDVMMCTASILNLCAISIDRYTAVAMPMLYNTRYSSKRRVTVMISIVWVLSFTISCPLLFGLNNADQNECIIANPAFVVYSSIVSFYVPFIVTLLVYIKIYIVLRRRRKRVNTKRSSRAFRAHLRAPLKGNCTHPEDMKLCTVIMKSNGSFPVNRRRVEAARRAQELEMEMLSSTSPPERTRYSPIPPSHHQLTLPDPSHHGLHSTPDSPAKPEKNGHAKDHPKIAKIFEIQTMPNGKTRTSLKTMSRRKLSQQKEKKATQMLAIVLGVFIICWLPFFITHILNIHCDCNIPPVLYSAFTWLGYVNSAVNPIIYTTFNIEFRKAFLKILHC
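D2 cells co-treated with compound plus 50 nM dopamine (EC20) for 90 min at 37 deg C to detect potentiation. Beta-arrestin recruitment was read as enzyme-fragment luminescence after 1 h at ambient temperature. Full response was set by 57 uM dopamine.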
D2 ag-1 – HTS Assay for Allosteric Agonists of the Human D2 Dopamine Receptor: Primary Screen for Agonists; hit rate 0.53% among 340,000; activation, % at 2 µM; HEK293 T-REx D2 cells, calcium flux agonist mode;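 active = activation over 3 SD above normal in the single-dose calcium agonist read, cut at about 30% in these data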
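In this primary screen, compounds producing a positive calcium signal within 180 s of addition to tetracycline-induced, force-coupled HEK293 Trex D2 cells are flagged; cells are dye-loaded with a no-wash calcium kit beforehand.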
D2 antagonist – HTS Assay for Allosteric Antagonists of the Human D2 Dopamine Receptor: Primary Screen for Antagonists; D(2) dopamine receptor (Homo sapiens), P14416; HEK293 TREx D2 cells, calcium flux, dopamine EC80; inhibition, % at 10 µM; hit rate 2% among 340,000; in the data active = inhibition above about 30%; inactive = below that, where a call was filed
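Tetracycline-induced HEK293 TREx cells expressing D2 receptor forced-coupled to calcium signalling, loaded with no-wash calcium dye. Compounds added and calcium flux read 180 s, then dopamine added at EC80 and read a further 180 s.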
D2 PAM-2 – HTS Assay for Positive Allosteric Modulators of the Human D2 Dopamine Receptor: Primary Screen for Potentiators; D(2) dopamine receptor (Homo sapiens), P14416; HEK293 T-REx D2, calcium flux, EC20 dopamine potentiation; potentiation, % at 10 µM; hit rate 0.34% among 340,000; AID 485347, 2010;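 active = potentiation over 3 SD above the plate norm, cut at about 30% in these data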
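Primary screen. Calcium kinetics in induced HEK293 T-REx D2 cells: compound pre-addition 180 s, EC20 dopamine, 180 s more.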
D2 ag-2 – Beta-Arrestin HTS for Positive Allosteric Modulators of the Human D2 Dopamine Receptor: Agonists; hit rate 0.084% among 360,000; AID 624465, 2012; activation, % (concentration not given with the values); D(2) dopamine receptor (Homo sapiens), P14416; DiscoveRx PathHunter D2 beta-arrestin, luminescence, 90 min; 100% = 57 uM dopamine signal; in the data active = activation above about 40%; inconclusive = between about 15% and that limit
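DiscoveRx PathHunter D2 beta-arrestin cells (2,100/well) attached overnight, then compound-stimulated 90 min at 37 C in HBSS/10 mM HEPES/0.1% Tween-20 buffer; beta-galactosidase complementation read by luminescence after 1 h at ambient temperature. Dopamine 57 uM final (EC100) as control.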
Numbers stand for hits; - = inactive; ? = inconclusive; . = not tested or not shown.

SMILES	D2 PAM-1	D2 ag-1	D2 antagonist	D2 PAM-2	D2 ag-2
O=C(O)c1cccnc1Nc1cccc(C(F)(F)F)c1	-	-	56	-	-
CCCCC1=CC2=C(c3ccco3)C(=O)C(C)(OC(=O)c3ccc(OC)cc3)C(=O)C2=CN1Cc1ccc2c(c1)OCO2 (configuration not stated)	-	-	33	-	-
O=C(Nc1cccc(Cl)c1)c1nc[nH]c1C(=O)NCCCCNC(=O)c1[nH]cnc1C(=O)Nc1cccc(Cl)c1	-	.	.	.	-
O=C(OCCN1C(=O)c2ccccc2C1=O)c1cc(S(=O)(=O)N2CCOCC2)ccc1Cl	-	-	-	-	-
CCn1cc2nc(SCc3cc(C)ccc3C)n(Cc3ccc(C)cc3)c(=O)c2n1	.	-	.	-	.
CCc1ccc(NC(=O)c2ccc(CN3C(=O)C(C)=C(c4ccc(C)cc4)S3(=O)=O)cc2)cc1	.	-	.	-	.
CCOc1ccc(CCNC(=O)CCc2cn(Cc3ccc(F)cc3)c3ccccc23)cc1	.	-	.	-	.
CC(C)(CN1CCN(Cc2ccccc2)CC1)NS(=O)(=O)c1ccc(Cl)cc1	-	-	43.6	-	-
CCCCN(CC)CCCNC(=O)CS(=O)(=O)Cc1nc(-c2ccc(C)cc2)oc1C	.	-	.	-	.
COC(=O)c1c(C(=O)OC)c2ccccn2c1C(=O)c1ccc([N+](=O)[O-])cc1	-	.	.	.	-
CCC(=O)N1CCN=C1SCc1ccc(Cl)cc1	-	-	-	30	-
CCn1c(COc2ccccc2C)nnc1SCC(=O)NCc1ccccc1	-	-	-	-	-
CC1CN(C(=O)Nc2ccc(C(=O)NCCc3ccc(Cl)cc3)cc2)c2ccccc2S1 (configuration not stated)	.	-	.	-	.
C=CCN(CC=C)CCOc1ccccc1F	-	-	-	-	-
COc1ccc(Cl)cc1NC(=S)NCCc1ccc(F)cc1	-	-	39.6	-	-
Brc1ccc(-c2nc3ccccn3c2Nc2ccc3c(c2)OCCO3)o1	.	-	.	-	.
CC(C)n1c(O)c(N=NC(=O)CNC(=O)c2cccnc2)c2ccccc21	-	-	41	-	-
O=C(CN1CCN(c2ccccn2)CC1)Nc1ccc(Oc2ccccc2)cc1	-	.	.	.	50
CC1CN(CC(=O)c2c(N)n(Cc3ccccc3)c(=O)n(C)c2=O)CC(C)O1 (configuration not stated)	-	-	36	-	-
CCCn1cc(S(=O)(=O)c2ccccc2)c(=O)c2cc(F)c(N3CCCC(C)C3)cc21 (configuration not stated)	.	-	.	-	.
O=C(COC(=O)C1C2CC3OC(=O)C1C3C2)Nc1ccccc1 (configuration not stated)	-	-	69	-	-
CC(C)(C)c1ccc(OCc2nc(-c3ccccn3)no2)c(Br)c1	-	-	38.3	-	-
O=C(COc1ccc(F)cc1)NCc1ccc2c(c1)CCN2C(=O)c1ccc(F)cc1	.	-	.	-	.
O=c1c2ccccc2nc(-c2ccco2)n1Cc1ccccc1	-	-	-	-	-
COc1ccc(NC(=O)C/C(C)=N/NC(=O)CCc2ccccc2)c(OC)c1	-	-	39.9	-	-
SMILES	D2 PAM-1	D2 ag-1	D2 antagonist	D2 PAM-2	D2 ag-2
CCCCN(C)CCCNC(=O)Cn1ncc2c3ccccc3n(Cc3ccccc3)c2c1=O	.	-	.	-	.
Cc1cc(=O)n(CC(=O)NC(C)c2ccccc2)c2c1c(C)nn2-c1cccc(F)c1 (configuration not stated)	.	-	.	-	.
COc1ccc(N2CCC(CNC(=O)Nc3cccc(OC)c3)C2)cc1 (configuration not stated)	-	-	57	-	-
O=C(CSc1nc2c(sc3ccccc32)c(=O)n1CCCN1CCCC1)NCC1CCCO1 (configuration not stated)	-	-	-	41	-
COc1ccccc1C(=O)N(CCN(C)C)c1nc2cc(C)cc(C)c2s1	-	-	38.1	-	-
O=C(Nc1ccc(-n2nncc2-c2ccco2)cc1)c1cccc(F)c1	-	-	42.0	-	-
CCOC(=O)N1CCN(CC(O)COc2ccccc2C(C)CC)CC1 (configuration not stated)	-	-	32	-	-
CCN(CCNC(=O)c1ccc(CSc2nc3ccncc3[nH]2)cc1)c1ccccc1	-	.	.	.	-
CC(C)C(NC(=O)c1ccccc1)C(=O)NCc1ccccn1 (configuration not stated)	-	-	61	-	-
COc1ccc2oc(C)c(C(=O)NN)c2c1	-	-	-	-	-
CCCCc1nc(N2CCN(C(=O)c3ccco3)CC2)c(C#N)c2c1CCCC2	-	-	31	-	-
Cc1ccc(C)c(NS(=O)(=O)c2ccc(OCC(=O)N3CCOCC3)cc2)c1	-	-	32	-	-
Cc1cc2oc(C(=O)Nc3sc4c(c3C(=O)NCc3ccccc3)CCCC4)cc(=O)c2cc1C	.	-	.	-	.
Cn1c(=O)c2c(nc(OCc3cccnc3)n2Cc2c(F)cccc2Cl)n(C)c1=O	-	-	43.3	.	-
CCOC(=O)c1c(NC(=O)COC(=O)c2ccc(O)cc2)sc(C(=O)N(C)C)c1C	-	-	-	36.4	-
CC(=O)OC[C@H]1O[C@H](CCO/N=C(\C)CCN2CCCc3nc(C)c(C)cc32)C=C[C@@H]1OC(C)=O	.	65	78	-	.
CCCCOC(=O)C1=C(C)NC(=O)NC1c1ccc([N+](=O)[O-])s1 (configuration not stated)	58	-	-	-	-
CCOc1ccc(-c2c(C(=O)N/N=C/c3ccccc3)nnn2-c2nonc2N)cc1	-	-	-	-	-
O=C(c1ccc(=O)[nH]c1)N1CCN(S(=O)(=O)c2ccc(Cl)cc2)CC1	-	-	-	-	-
O=C(NC(NNc1ccc([N+](=O)[O-])cc1)(C(F)(F)F)C(F)(F)F)c1ccc(F)cc1	61	-	-	-	-
C#CCOc1c(Br)cc(C2C(C(=O)OC)=C(C)NC3=C2C(=O)c2ccccc23)cc1OCC (configuration not stated)	.	-	.	-	.
COc1ccccc1/C=C/c1onc(C)c1S(=O)(=O)N1CCC(C(=O)N2CCC(C)CC2)CC1	.	-	.	-	.
COC(=O)COc1ccc2c(=O)c(Oc3ccccc3)c(C)oc2c1	-	-	-	37	-
CCC(CC)NC(=O)CN1CCN(S(=O)(=O)c2ccc(Br)s2)CC1	50.2	-	-	-	-
CCc1ccc(CN(C(=O)COc2c(C)cccc2C)C2CCS(=O)(=O)C2)cc1 (configuration not stated)	-	-	-	-	-
COC(=O)c1ccccc1NC(=O)c1cnn2c(C(F)F)cc(C3CC3)nc12	-	-	-	32.7	-
COc1cc(N=c2ssnc2Cl)cc(OC)c1	-	-	-	35	-
Cc1cc(NS(=O)(=O)c2ccccc2)cc(Cl)c1O	88	-	-	-	?

Screening results as filed in PubChem BioAssay.
